Measurements from publication PMC7862700, “An all-to-all approach to the identification of sequence-specific readers for epigenetic DNA modifications on cytosine”.

How the values were obtained:
Test in all cases: DAPPL (digital affinity profiling via proximity ligation, sequencing); 10 mM Tris-HCl pH 7.5, 50 mM NaCl, 1 mM DTT, 4% glycerol, room temperature, 30 min; GST-TFs on glutathione beads, 16-mer random dsDNA library, 0.1% formaldehyde crosslink after washing; high values mean tight binding
Details in all cases: protein: recombinant; tags: N-terminal GST; dsDNA, one strand shown
FLI1 = molecular target: T1, FLI1 (Homo sapiens, UniProt Q01543 1-452)
T1 sequence: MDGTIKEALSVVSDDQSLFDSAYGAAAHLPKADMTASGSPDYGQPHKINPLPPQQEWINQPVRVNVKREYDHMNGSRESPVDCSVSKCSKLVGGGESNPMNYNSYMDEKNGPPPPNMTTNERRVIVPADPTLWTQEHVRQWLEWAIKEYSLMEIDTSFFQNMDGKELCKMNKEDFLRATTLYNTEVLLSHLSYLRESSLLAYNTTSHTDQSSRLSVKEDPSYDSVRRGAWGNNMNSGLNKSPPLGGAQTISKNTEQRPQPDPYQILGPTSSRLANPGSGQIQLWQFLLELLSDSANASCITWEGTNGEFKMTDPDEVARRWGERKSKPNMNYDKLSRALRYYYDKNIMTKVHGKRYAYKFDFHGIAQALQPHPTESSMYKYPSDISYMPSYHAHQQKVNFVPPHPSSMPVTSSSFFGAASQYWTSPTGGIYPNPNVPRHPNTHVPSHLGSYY
Method in brief: (§1)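 Human transcription factors carrying a GST fusion were produced in yeast, bound to glutathione beads, tagged with DNA barcodes and pooled together with a tag-only sample. Each pool was held with 200 nmole of a random double-stranded 16-mer DNA library in Tris/NaCl/DTT/glycerol buffer for 30 min at room temperature, then washed, crosslinked in 0.1% formaldehyde, proximity-ligated with BsaI/T4 ligase (1 h, 37 °C), PCR-amplified and sequenced on an Illumina NextSeq500. Binding signal is the read frequency of each hexamer for a given factor divided by its frequency in the tag-only sample.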

ELK1 = molecular target: T2, ELK1 (Homo sapiens, UniProt P19419 1-428)
T2 sequence: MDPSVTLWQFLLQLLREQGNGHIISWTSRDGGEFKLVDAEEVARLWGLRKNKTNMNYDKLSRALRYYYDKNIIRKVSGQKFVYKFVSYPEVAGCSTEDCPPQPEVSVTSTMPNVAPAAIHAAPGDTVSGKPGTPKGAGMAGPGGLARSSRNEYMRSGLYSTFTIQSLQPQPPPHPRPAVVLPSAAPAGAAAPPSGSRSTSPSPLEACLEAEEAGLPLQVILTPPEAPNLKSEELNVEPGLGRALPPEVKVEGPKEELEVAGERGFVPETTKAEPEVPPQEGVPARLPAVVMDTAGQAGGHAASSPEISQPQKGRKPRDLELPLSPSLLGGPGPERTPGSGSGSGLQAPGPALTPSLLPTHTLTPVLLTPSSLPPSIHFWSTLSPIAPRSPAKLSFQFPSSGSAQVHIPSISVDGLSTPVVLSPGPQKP
Method in brief: as §1

ERG = molecular target: T3, ERG (Homo sapiens, UniProt P11308 1-479)
T3 sequence: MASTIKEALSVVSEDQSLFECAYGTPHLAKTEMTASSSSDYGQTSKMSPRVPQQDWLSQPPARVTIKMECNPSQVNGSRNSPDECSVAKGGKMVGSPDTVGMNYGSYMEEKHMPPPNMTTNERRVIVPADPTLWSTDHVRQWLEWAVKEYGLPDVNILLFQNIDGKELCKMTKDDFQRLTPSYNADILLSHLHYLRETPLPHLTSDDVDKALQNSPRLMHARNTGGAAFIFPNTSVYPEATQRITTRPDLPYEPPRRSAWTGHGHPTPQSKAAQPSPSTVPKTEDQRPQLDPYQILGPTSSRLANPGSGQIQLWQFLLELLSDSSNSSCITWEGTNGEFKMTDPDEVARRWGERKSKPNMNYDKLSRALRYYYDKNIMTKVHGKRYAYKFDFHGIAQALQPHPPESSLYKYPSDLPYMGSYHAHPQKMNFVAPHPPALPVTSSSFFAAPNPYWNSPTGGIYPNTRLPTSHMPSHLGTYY
Method in brief: as §1

ELF1 = ELF1 (Homo sapiens, UniProt P32519 1-619)
Method in brief: as §1

EHF = molecular target: T4, EHF (Homo sapiens, UniProt Q9NZC4 1-300)
T4 sequence: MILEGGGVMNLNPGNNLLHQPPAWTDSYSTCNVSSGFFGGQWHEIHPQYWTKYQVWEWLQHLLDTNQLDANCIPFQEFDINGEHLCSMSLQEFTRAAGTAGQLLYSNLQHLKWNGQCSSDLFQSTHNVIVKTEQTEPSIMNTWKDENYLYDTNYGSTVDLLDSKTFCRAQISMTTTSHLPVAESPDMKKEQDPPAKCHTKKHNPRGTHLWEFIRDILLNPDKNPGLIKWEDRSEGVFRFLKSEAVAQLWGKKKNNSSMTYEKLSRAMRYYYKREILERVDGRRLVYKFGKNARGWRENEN
Method in brief: as §1

SPI1 = SPI1 (Homo sapiens, UniProt P17947 1-270)
Method in brief: as §1

SPIB = SPIB (Homo sapiens, UniProt Q01892 1-262)
Method in brief: as §1

ELK3 = molecular target: T5, ELK3 (Homo sapiens, UniProt P41970 1-407)
T5 sequence: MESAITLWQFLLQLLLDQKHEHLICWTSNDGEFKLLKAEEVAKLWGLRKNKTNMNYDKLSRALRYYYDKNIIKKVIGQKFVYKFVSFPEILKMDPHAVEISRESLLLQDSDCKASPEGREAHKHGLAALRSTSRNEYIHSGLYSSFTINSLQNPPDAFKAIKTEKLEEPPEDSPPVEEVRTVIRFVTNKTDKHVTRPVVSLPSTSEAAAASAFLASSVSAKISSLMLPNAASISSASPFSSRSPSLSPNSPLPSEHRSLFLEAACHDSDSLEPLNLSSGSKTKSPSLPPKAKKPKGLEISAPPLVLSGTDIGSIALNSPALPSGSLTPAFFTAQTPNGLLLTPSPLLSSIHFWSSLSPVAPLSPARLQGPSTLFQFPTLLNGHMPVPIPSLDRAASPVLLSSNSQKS
Method in brief: as §1

FEV = molecular target: T6, FEV (Homo sapiens, UniProt Q99581 1-238)
T6 sequence: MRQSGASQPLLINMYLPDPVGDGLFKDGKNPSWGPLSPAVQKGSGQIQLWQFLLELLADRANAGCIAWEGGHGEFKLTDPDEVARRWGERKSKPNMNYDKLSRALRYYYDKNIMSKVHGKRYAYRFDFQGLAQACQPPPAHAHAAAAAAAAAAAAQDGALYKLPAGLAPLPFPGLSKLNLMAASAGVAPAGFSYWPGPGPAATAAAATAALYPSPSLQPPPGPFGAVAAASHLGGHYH
Method in brief: as §1

ETV5 = ETV5 (Homo sapiens, UniProt P41161 1-510)
Method in brief: as §1

SPIC = molecular target: T7, SPIC (Homo sapiens, UniProt Q8N5J4 1-248)
T7 sequence: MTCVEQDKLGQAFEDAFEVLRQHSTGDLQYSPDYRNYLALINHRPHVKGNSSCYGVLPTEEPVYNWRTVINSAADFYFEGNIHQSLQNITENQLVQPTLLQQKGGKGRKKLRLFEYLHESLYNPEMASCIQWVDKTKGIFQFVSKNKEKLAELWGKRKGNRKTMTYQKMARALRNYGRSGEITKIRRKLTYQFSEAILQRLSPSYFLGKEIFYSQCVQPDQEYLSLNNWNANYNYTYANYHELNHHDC
Method in brief: as §1

ELF4 = ELF4 (Homo sapiens, UniProt Q99607 1-663)
Method in brief: as §1

ELK4 = molecular target: T8, ELK4 (Homo sapiens, UniProt P28324-2 1-405)
T8 sequence: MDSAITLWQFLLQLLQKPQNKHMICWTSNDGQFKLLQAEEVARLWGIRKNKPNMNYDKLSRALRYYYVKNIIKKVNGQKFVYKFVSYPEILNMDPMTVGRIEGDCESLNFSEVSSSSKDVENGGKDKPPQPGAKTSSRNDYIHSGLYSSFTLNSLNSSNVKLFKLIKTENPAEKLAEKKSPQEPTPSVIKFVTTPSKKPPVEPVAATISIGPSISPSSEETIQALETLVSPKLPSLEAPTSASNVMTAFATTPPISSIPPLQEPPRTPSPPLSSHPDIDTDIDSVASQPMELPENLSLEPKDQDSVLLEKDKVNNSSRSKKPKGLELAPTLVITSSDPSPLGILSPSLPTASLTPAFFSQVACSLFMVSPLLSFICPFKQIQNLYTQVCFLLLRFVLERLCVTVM
Method in brief: as §1

ETV2 = molecular target: T9, ETV2 (Homo sapiens, UniProt O00321 1-342)
T9 sequence: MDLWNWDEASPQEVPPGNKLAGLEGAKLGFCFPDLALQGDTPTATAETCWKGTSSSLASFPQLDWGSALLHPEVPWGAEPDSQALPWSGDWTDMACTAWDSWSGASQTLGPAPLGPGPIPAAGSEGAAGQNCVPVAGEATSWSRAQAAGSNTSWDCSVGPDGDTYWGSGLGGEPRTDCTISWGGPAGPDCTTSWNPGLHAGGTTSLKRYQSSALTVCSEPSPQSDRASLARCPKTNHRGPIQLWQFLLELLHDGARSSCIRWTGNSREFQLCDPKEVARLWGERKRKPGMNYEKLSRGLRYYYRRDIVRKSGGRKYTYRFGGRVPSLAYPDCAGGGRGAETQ
Method in brief: as §1

ELF3 = molecular target: T10, ELF3 (Homo sapiens, UniProt P78545 1-371)
T10 sequence: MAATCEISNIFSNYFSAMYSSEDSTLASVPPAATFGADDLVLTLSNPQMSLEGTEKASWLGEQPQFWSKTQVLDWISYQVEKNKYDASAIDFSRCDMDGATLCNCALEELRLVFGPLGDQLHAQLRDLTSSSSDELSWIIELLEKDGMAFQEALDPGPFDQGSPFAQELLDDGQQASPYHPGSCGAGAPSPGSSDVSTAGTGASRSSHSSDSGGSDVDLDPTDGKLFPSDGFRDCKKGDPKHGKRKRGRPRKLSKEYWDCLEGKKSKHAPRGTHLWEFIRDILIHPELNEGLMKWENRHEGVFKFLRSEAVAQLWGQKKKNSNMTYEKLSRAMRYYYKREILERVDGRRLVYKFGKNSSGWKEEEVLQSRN
Method in brief: as §1

ETV1 = ETV1 (Homo sapiens, UniProt P50549 1-477)
Method in brief: as §1

Sequence of ELF4 (Q99607 whole entry): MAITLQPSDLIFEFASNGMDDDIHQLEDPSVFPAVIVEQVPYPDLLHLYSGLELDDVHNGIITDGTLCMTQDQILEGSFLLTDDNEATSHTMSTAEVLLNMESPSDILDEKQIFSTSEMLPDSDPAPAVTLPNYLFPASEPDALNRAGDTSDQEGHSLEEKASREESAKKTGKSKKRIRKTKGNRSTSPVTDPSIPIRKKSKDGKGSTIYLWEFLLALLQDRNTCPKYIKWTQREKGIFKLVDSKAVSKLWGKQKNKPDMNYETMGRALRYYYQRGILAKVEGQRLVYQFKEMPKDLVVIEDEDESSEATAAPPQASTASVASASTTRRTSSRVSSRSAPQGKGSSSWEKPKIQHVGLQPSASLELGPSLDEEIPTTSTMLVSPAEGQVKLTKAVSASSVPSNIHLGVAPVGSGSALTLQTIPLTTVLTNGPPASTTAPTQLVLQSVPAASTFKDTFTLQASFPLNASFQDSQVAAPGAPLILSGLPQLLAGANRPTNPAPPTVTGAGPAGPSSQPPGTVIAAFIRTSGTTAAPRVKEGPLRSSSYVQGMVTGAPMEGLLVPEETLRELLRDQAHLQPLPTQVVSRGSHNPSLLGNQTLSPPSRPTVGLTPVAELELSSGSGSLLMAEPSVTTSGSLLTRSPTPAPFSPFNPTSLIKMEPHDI
Sequence of ETV5 (P41161 whole entry): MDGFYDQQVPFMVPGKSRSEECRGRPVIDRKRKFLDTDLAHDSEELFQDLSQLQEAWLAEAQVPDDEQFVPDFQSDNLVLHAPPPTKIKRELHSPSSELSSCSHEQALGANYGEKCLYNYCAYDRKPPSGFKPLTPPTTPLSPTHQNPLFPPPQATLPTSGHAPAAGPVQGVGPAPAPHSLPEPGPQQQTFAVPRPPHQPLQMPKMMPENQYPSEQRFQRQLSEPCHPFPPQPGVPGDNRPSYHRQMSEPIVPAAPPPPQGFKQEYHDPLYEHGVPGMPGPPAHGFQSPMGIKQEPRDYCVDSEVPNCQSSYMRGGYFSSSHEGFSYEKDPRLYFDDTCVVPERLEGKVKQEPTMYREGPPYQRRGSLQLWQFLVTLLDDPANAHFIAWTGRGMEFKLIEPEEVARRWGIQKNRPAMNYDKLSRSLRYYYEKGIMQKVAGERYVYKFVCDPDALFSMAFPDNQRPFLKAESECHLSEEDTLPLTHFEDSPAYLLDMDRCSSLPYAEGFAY
Sequence of ELF1 (P32519 whole entry): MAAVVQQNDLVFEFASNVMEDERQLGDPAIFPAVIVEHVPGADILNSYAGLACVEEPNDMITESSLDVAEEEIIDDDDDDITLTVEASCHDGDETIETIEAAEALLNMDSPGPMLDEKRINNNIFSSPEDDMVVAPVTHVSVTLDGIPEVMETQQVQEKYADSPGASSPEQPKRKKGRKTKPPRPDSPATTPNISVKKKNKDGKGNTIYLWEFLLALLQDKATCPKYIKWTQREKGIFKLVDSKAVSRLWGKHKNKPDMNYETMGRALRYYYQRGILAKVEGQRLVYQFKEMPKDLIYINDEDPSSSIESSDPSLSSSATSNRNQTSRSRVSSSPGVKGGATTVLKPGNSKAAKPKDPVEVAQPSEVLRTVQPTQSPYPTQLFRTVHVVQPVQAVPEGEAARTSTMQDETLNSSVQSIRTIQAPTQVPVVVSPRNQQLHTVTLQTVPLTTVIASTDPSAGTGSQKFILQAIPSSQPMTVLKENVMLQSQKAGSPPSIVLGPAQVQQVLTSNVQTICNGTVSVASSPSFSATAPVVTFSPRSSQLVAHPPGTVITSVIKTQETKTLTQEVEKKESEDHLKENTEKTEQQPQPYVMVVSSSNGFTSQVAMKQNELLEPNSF
Sequence of ETV1 (P50549 whole entry): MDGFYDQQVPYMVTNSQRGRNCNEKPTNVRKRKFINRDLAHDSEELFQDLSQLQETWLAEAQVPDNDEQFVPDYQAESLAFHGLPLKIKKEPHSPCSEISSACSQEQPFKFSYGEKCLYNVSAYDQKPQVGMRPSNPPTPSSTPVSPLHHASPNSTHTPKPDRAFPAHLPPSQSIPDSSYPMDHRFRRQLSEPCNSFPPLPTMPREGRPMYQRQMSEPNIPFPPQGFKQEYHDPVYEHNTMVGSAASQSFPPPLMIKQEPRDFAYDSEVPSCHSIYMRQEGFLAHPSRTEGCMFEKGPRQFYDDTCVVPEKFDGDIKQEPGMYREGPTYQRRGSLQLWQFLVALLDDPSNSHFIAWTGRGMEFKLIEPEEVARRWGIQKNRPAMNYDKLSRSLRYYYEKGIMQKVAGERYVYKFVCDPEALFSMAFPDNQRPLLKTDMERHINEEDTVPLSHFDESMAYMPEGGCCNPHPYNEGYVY
Sequence of SPIB (Q01892 whole entry): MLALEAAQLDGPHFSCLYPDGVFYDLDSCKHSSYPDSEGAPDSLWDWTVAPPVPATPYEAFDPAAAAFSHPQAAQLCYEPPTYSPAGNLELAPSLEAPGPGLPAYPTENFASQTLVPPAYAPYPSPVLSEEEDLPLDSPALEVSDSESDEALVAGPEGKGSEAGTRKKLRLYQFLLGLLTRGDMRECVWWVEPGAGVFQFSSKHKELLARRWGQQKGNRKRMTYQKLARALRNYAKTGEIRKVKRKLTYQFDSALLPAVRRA

| Sequence | binding signal (FLI1) | binding signal (ELK1) | binding signal (ERG) | binding signal (ELF1) | binding signal (EHF) | binding signal (SPI1) | binding signal (SPIB) | binding signal (ELK3) | binding signal (FEV) | binding signal (ETV5) | binding signal (SPIC) | binding signal (ELF4) | binding signal (ELK4) | binding signal (ETV2) | binding signal (ELF3) | binding signal (ETV1) |
| --- | --- | --- | --- | --- | --- | --- | --- | --- | --- | --- | --- | --- | --- | --- | --- | --- |
| GTCCAT | 1.22 fold enrichment (6-mer frequency, TF over GST control) | 1.07 fold enrichment (6-mer frequency, TF over GST control) | 1.14 fold enrichment (6-mer frequency, TF over GST control) | 1.1 fold enrichment (6-mer frequency, TF over GST control) | 1.13 fold enrichment (6-mer frequency, TF over GST control) | 1.08 fold enrichment (6-mer frequency, TF over GST control) | 1.07 fold enrichment (6-mer frequency, TF over GST control) | 1.2 fold enrichment (6-mer frequency, TF over GST control) | 1.03 fold enrichment (6-mer frequency, TF over GST control) | 1.17 fold enrichment (6-mer frequency, TF over GST control) | 1.17 fold enrichment (6-mer frequency, TF over GST control) | 1.1 fold enrichment (6-mer frequency, TF over GST control) | 1.18 fold enrichment (6-mer frequency, TF over GST control) | 1.04 fold enrichment (6-mer frequency, TF over GST control) | 1.11 fold enrichment (6-mer frequency, TF over GST control) | 1.18 fold enrichment (6-mer frequency, TF over GST control) |
| ACACCA | 1.01 fold enrichment (6-mer frequency, TF over GST control) | 1.15 fold enrichment (6-mer frequency, TF over GST control) | 1.01 fold enrichment (6-mer frequency, TF over GST control) | 1.05 fold enrichment (6-mer frequency, TF over GST control) | 1.04 fold enrichment (6-mer frequency, TF over GST control) | – | – | – | 1.03 fold enrichment (6-mer frequency, TF over GST control) | 1.04 fold enrichment (6-mer frequency, TF over GST control) | 1.13 fold enrichment (6-mer frequency, TF over GST control) | 1.02 fold enrichment (6-mer frequency, TF over GST control) | 1.08 fold enrichment (6-mer frequency, TF over GST control) | 1.05 fold enrichment (6-mer frequency, TF over GST control) | 1.01 fold enrichment (6-mer frequency, TF over GST control) | – |
| GCAATG | 1.05 fold enrichment (6-mer frequency, TF over GST control) | 1.08 fold enrichment (6-mer frequency, TF over GST control) | – | 1.08 fold enrichment (6-mer frequency, TF over GST control) | 1.04 fold enrichment (6-mer frequency, TF over GST control) | – | – | 1.03 fold enrichment (6-mer frequency, TF over GST control) | 1.08 fold enrichment (6-mer frequency, TF over GST control) | 1.09 fold enrichment (6-mer frequency, TF over GST control) | 1.08 fold enrichment (6-mer frequency, TF over GST control) | 1.04 fold enrichment (6-mer frequency, TF over GST control) | 1.13 fold enrichment (6-mer frequency, TF over GST control) | 1.07 fold enrichment (6-mer frequency, TF over GST control) | 1.17 fold enrichment (6-mer frequency, TF over GST control) | 1.06 fold enrichment (6-mer frequency, TF over GST control) |
